Assay outcomes (PubChem BioAssay)
Rows were chosen to be rich in hits. Some 0.93% of all compounds tested hit in one or more screens of this group.
CDC25B CDK2 inh: human CDC25B-CDK2/CyclinA binding inhibition; P30305+P24941; HTRF CDC25B-CDK2/CyclinA binding, anti-His/anti-Flag; hits give high values; z-score (test concentration not listed); actives 0.72% (n = 94,000); AID 1259370; in the data active means z-score above about 3.2
TAR Tat displ: HIV-1 TAR-Tat binding disruption; HIV-1 TAR RNA, Tat peptide displacement FRET; hits give high values; z-score (no concentration beside the values); actives 0.6% (n = 100,000); AID 1259389; active means z-score of 3 or more in at least 2 runs
A number is an active result; - = inactive; . = not tested or not shown; ! = not active in a repeat.

SMILES	CDC25B CDK2 inh	TAR Tat displ
CCOC(=O)C1CCCN(C(=O)NC2(C(F)(F)F)Oc3ccccc3O2)C1 (configuration not stated)	-	.
O=C(Nc1ccccc1)Nn1cnnc1	-	.
Cc1cc2nc(NC3=NCN(CCN4CCOCC4)CN3)nc(C)c2cc1C	11	.
N#Cc1ccc(C#CCO)cc1	-	.
COc1ccc(Cl)cc1NC1c2ncccc2C(=O)N1c1ccccc1 (configuration not stated)	.	-
CCCc1nn2c(=O)cc(COc3cc(C)ccc3C)nc2s1	-	-
C=CCOC(=O)C1=C(C)Nc2[nH]c(=O)[nH]c(=O)c2C1c1ccc(CC)cc1 (configuration not stated)	-	.
COc1ccc(Nc2nc3c4ccccc4n(C(C)=O)c3s2)cn1	13.9	-
Cc1ccc(C2CC(=O)N3CN(c4ccc(Br)cc4)CSC3=C2C#N)o1 (configuration not stated)	7.35	-
C=CCSc1nnc(NC(=O)c2cc(=O)c3cc(Cl)ccc3o2)s1	-	-
CC1CCCCN1CCN1C(=O)c2cc3ccccc3n2CC1(C)C(=O)NC1CCCCC1 (configuration not stated)	.	18
CCOC(=O)c1cn2c3c(ccc(Cl)c3c1=O)OC(C)C2 (configuration not stated)	.	17.5
COc1ccc(N2CCCS2(=O)=O)cc1NS(=O)(=O)c1ccc(F)cc1	.	-
O=C(CC1(O)C(=O)Nc2ccc(Br)cc21)c1ccc(F)cc1 (configuration not stated)	-	.
O=c1cc(CSc2n[nH]c(-c3ccccc3F)n2)nc2sc(C3CCCCC3)nn12	.	-
O=C(O)C1=CC(=C(c2ccc(O)c(C(=O)O)c2)c2ccc(O)c(C(=O)O)c2)C=CC1=O	11.3	.
Cc1nc2ncnn2c(Nc2ccc(Cl)cc2)c1C	.	-
Cc1csc(NCc2cccnc2)[n+]1C	-	.
O=C(c1cccs1)C(O)c1cccs1 (configuration not stated)	13	-
COC(=O)C1=C(C)Nc2[nH]c(=O)[nH]c(=O)c2C1c1ccc(Br)cc1 (configuration not stated)	3.6	-
CCCCN(CCS(=O)(=O)N1CCNCC1)S(=O)(=O)c1ccc(C)cc1	.	-
CCn1c(=O)/c(=C2\Sc3ccccc3N2C)s/c1=C\c1cccc[n+]1C	.	-
CCOc1ccc2ncc(S(=O)(=O)c3ccc(Cl)cc3)c(N3CCCC3)c2c1	-	-
COC(=O)C1=C(C(=O)OC)SC(=C2C(=S)C(C)(C)Nc3ccccc32)S1	13.6	-
COc1cc(O)c2c(c1)oc(=O)c1c3cc(O)c(O)cc3oc21	.	38
SMILES	CDC25B CDK2 inh	TAR Tat displ
COc1ccccc1C1CC(=O)N2C(=C1C#N)SCC2(O)c1ccccc1 (configuration not stated)	-	.
Cc1cc2nc(NC3=NCN(CCCN4CCOCC4)CN3)nc(C)c2cc1C	-	-
CCN1CCN(CCCNc2ncnc3onc(-c4ccc(C)cc4)c23)CC1	.	-
O=C(CN1C(=O)c2cccnc2Sc2ccccc21)NCCCN1CCC(N2CCCCC2)CC1	.	-
CC(C)NC[C@H](O)c1ccc(O)c(O)c1	-	.
Cn1c(=O)n(Cc2ccccc2F)c(=O)c2c1nc1n2CCN1Cc1ccco1	.	4.7
O=c1c(N2CCOCC2)csc2ccc(Cl)cc12	.	-
CCOC(=O)c1c(C)oc2nc(C)nc(N3CCCCC3)c12	.	-
O=C(NO)c1nc[nH]c1C(=O)NO	-	.
O=C(Nc1ccc(Cl)c(Cl)c1)Nn1cnnc1	18.3	.
COc1cccc(C2CC(=O)N3CN(C4CCCCC4)CSC3=C2C#N)c1OC (configuration not stated)	6.17	-
COc1ccc(C2CC(=O)Nc3nc(SCc4ccccc4)[nH]c(=O)c32)cc1Br (configuration not stated)	-	-
C=CCNc1nc2c3ccccc3n(C(C)=O)c2s1	-	-
COc1ccc(Nc2nc(N3CCN(c4ccccc4)CC3)nc3c2cnn3C)cc1	.	-
CCCCCn1c(=O)c2c(nc3n2CCN3c2ccc(C)cc2)n(C)c1=O	.	5.2
Cc1cc(O)c2c(c1)C(=O)c1cc(O)cc(O)c1C2=O	-	-
O=C(Nc1cccc(C(=O)Nc2ccc(S(=O)(=O)O)c3cc(S(=O)(=O)O)cc(S(=O)(=O)O)c23)c1)Nc1cccc(C(=O)Nc2ccc(S(=O)(=O)O)c3cc(S(=O)(=O)O)cc(S(=O)(=O)O)c23)c1	4.6	.
CC(C)Cn1cc(NC(=O)NCCCN2CCCC2)c2ccccc2c1=O	.	-
CCOc1ccccc1OCc1nn2cnnc2s1	-	-
O=C(O)c1ccc2c(c1)[C@@H]1C=CC[C@@H]1[C@H](c1ccccn1)N2	6	.
Cn1c(=O)sc2cc(NC(=O)Cn3c(=O)oc4ccccc43)ccc21	7.5	-
Cc1ccc(-c2onc(C)c2C)cc1S(=O)(=O)N1CCN(C2CCCCC2)CC1	.	-
CS(=O)(=NC(=O)Nc1ccccc1)c1ccsc1 (configuration not stated)	-	.
Cc1cccc2[nH]c(SCCOc3ccccc3)nc12	-	-
COc1ccc2c(c1)oc(=O)c1ccccc12	-	-
SMILES	CDC25B CDK2 inh	TAR Tat displ
CCc1nn(CC(=O)NCCC(C)C)c(=O)c2cc3ccccc3n12	-	-
Cc1oc2ccc(NS(=O)(=O)c3ccc(F)cc3)cc2c1C(=O)O	-	-
CC(=O)Oc1ccc(C2Nc3ccc(C(=O)O)cc3C3C=CCC32)c(OC(C)=O)c1 (configuration not stated)	5.1	.
Cc1ccc(-n2cc3c(=O)[nH]cnc3n2)cc1	-	-
C[C@@H]1O[C@@H](OC2O[C@@H](COc3cc(O)c4c(=O)cc(-c5ccc(O)cc5)oc4c3)[C@@H](O)[C@@H](O)[C@@H]2O)[C@H](O)[C@H](O)[C@H]1O (some centres not stated)	.	-
COc1cc(C2Nc3cccc4cccc(c34)N2)ccc1OCc1ccccc1	-	-
CCC(Oc1ccccc1)c1nc2ccccc2n1CC (configuration not stated)	-	-
O=c1cc(-c2cc(O)c(O)c([C@@H]3O[C@H](CO)[C@@H](O)[C@H](O)[C@H]3O)c2)oc2cc(O[C@@H]3O[C@H](CO)[C@@H](O)[C@H](O)[C@H]3O)cc(O)c12	.	25
Cc1ccc(Oc2nc3ccccc3n3c(C)nnc23)cc1C	-	.
O=C(O)c1ccc2c(c1)C1C=CCC1C(c1ccc(F)cc1)N2 (configuration not stated)	-	10
COc1ccc(N)cc1-n1c(C)ccc1C	-	10.4
CN(CC(=O)Nc1ccc(Cl)cc1)S(=O)(=O)c1cnc[nH]1	-	-
CC1=C2C(O)C(=O)OC3CC4C(C)(C)C(=O)C=C[C@]4(C)C(CC1)[C@]23C (some centres not stated)	.	-
N#CC1=C2SCN(Cc3ccco3)CN2C(=O)CC1c1cccs1 (configuration not stated)	-	-
CCCCN(C)CCNS(=O)(=O)c1cc(Br)cc2c1N(C(C)=O)CC2	7.4	.
CC(C)CNC(=O)CN1c2ccccc2NC2=C(C(=O)CCC2)C1c1cccs1 (configuration not stated)	.	-
CCOC(=O)c1c(C)oc2ncnc(N3CCc4ccccc43)c12	.	-
CCN(CC)c1ccc(NC(=O)CSc2ccsc2[N+](=O)[O-])c(C)c1	-	11.7
O=C(O)c1cccc(-c2nc3ccccc3[nH]2)c1	-	.
COc1ccc(Nc2cc(N3CCOCC3)c3noc4c3c2C(=O)c2ccccc2-4)cc1	-	-
CCOc1cc(C2C3=C(CCCC3=O)NC3=C2C(=O)CCC3)cc(Cl)c1O	16	-
c1ccc(NC2=Nc3scc[n+]3[B-](c3ccccc3)(c3ccccc3)S2)cc1	-	.
Cc1nc(NC2=NCN(Cc3ccco3)CN2)nc2ccccc12	-	-
Cc1c2cnn(-c3ccccc3)c(=O)c2c(C)n1C(C)C(=O)O (configuration not stated)	-	-
O=C(O[C@@H]1Cc2c(O)cc(O)cc2O[C@@H]1c1cc(O)c(=O)c2c(O)c(O)cc([C@H]3Oc4cc(O)cc(O)c4C[C@H]3OC(=O)c3cc(O)c(O)c(O)c3)c2c1)c1cc(O)c(O)c(O)c1	.	25.9
